Screens from PubChem BioAssay.
Sampled rows, rich in hits. Any-hit rate of the full collection: about 2.9%.
PLC-gamma1 inh – blocks human PLC-gamma1 enzyme activity. purified PLC-gamma1, fluorogenic substrate, fluorescence. hit rate 0.84% among 370,000. P19174. AID 720700. inhibition, % at 12.2 µM; in the data active = inhibition above about 9.5%
ADAM17 inh – inhibits human ADAM17. AID 720648. hit rate 0.83% among 370,000. P78536. inhibition, % at 6.95 µM. recombinant ADAM17, EDANS/DABCYL FRET peptide cleavage;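 active = inhibition above the mean of compounds lying between control limits plus 3 SD, set per campaign, cut at about 8.5% in these data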;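 also: 0% = DMSO-only wells as the low control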
proKLK7 act – activators of human kallikrein-7 zymogen | P49862 | purified proKLK7, EDANS-DABCYL substrate fluorescence; 100% is mature enzyme control, 0% vehicle | activation, % at 7 µM | hit rate 0.9% among 370,000 | AID 652039;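 active = activation above the mean of all tested compounds plus 3 SD, computed per campaign excluding outliers beyond control limits, cut at about 13% in these data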
ADAM10 inh – inhibits human ADAM10. inhibition, % at 7 µM. recombinant ADAM10, EDANS/DABCYL FRET peptide cleavage, 3 h. O14672. hit rate 0.62% among 370,000;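 active = inhibition above a per-campaign cutoff equal to the mean of compounds falling between control-based bounds plus 3 SD, cut at about 20% in these data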;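 also: 0% = DMSO wells while the 100% control is not disclosed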
PLCb3 inh – blocks human PLC-beta3 enzyme activity; AID 720704; Q01970; hit rate 0.18% among 370,000; inhibition, % at 12.2 µM; Purified PLC-beta3, fluorogenic substrate, fluorescence; in the data active = inhibition above about 11%;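 also: 0% = median of compound wells on plate and 100% = full blocker control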
Target sequence (Q01970 whole entry, looked up): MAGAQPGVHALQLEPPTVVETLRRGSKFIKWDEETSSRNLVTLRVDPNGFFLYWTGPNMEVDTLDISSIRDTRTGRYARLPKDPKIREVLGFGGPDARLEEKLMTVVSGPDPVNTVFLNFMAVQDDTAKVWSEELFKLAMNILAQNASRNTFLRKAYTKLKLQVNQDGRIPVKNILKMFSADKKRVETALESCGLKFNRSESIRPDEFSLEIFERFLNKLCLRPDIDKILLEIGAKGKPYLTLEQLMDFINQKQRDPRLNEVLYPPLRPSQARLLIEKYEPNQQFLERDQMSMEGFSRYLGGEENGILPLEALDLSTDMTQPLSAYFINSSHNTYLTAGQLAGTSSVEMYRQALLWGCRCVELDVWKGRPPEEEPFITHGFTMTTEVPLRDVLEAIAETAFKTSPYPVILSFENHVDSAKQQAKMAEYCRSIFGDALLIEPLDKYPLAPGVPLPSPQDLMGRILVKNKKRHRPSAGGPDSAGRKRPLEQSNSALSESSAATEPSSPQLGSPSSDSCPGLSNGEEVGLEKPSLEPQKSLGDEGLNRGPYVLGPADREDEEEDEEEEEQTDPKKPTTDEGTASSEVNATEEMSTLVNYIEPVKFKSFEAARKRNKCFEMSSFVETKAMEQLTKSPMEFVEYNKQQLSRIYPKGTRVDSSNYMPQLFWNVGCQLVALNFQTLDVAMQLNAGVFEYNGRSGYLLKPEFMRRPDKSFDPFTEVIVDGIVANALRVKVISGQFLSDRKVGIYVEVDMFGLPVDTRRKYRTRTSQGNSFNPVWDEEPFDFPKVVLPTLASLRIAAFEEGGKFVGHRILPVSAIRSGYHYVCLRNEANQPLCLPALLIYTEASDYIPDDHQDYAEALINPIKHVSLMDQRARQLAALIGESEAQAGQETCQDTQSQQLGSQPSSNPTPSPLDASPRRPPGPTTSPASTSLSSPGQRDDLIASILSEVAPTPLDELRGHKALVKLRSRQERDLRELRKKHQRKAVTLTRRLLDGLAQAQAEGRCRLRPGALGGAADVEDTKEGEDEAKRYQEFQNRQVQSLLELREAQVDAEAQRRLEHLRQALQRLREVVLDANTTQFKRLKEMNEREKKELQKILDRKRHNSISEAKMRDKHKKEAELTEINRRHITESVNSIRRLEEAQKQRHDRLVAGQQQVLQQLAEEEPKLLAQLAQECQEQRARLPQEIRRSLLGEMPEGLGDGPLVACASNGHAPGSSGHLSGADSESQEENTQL
ADAM10 confirm – confirmation of inhibitors of human ADAM10; shares compounds with ADAM10 inh; ADAM10 QFRET peptide cleavage, EDANS fluorescence; inhibition, % at 6.95 µM; hit rate 1% among 2,100;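 active = inhibition above about 20% chosen separately for each screening run, limit read from the data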;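 also: 0% = DMSO wells and 100% = marimastat wells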
ADAM17 counter – counter-screen for ADAM10 exosite inhibitors: inhibitors of human ADAM17 | shares compounds with ADAM10 inh | ADAM17 QFRET peptide cleavage, EDANS fluorescence | inhibition, % at 6.95 µM | hit rate 0.5% among 2,100;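 active = mean triplicate inhibition above the solvent-only control wells' mean plus 3 SD, cut at about 12% in these data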;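 also: 0% = DMSO wells and 100% = marimastat wells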
ADAM10 counter – ADAM10 inhibition, counter-screen for ADAM17 exosite hits. hit rate 47% among 2,900. recombinant ADAM10, EDANS/DABCYL FRET peptide cleavage, 3 h. AID 743256. inhibition, % at 6.95 µM. shares compounds with ADAM17 inh;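 active = mean inhibition over the triplicate runs exceeds the activity threshold set in the earlier primary screen, cut at about 20% in these data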;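 also: 0% = DMSO wells and 100% = marimastat wells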
ADAM17 confirm – human ADAM17 inhibition, confirmation | shares compounds with ADAM17 inh | hit rate 65% among 2,900 | recombinant ADAM17, EDANS/DABCYL QFRET peptide cleavage | inhibition, % at 6.95 µM;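 active = mean inhibition across replicates above the hit cutoff set in the primary screen, cut at about 8.5% in these data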;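 also: 0% = DMSO wells and 100% = marimastat wells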
An asterisk follows results filed as active; i = inactive; / = not tested or not shown.

SMILES	PLC-gamma1 inh	ADAM17 inh	proKLK7 act	ADAM10 inh	PLCb3 inh	ADAM10 confirm	ADAM17 counter	ADAM10 counter	ADAM17 confirm
Cc1c(NC(=O)C(C)OC(=O)c2ccc([N+](=O)[O-])cc2Cl)c(=O)n(-c2ccccc2)n1C (stereo not drawn)	3	-1	0	2	-2	/	/	/	/
COc1cc([N+](=O)[O-])ccc1NC(=O)CCCOc1cccc(C)c1C	8	12*	0	22*	4	3	1	17	10*
N#Cc1c(=O)c2nc(NCCCO)ncc2n2c(=O)c3ccccc3[nH]c12	-404	0	-6	-5	i	/	/	/	/
COc1ccccc1NC(=O)c1c(Nc2ccccc2C)sc(C(=O)Nc2cccc(Cl)c2)c1N	1	10*	-1	21*	0	28*	10	20	14*
CCN(CC)C(=O)N1CCc2ccccc2C1CN1C(=O)c2ccccc2C1=O (stereo not drawn)	0	-2	0	-1	-3	/	/	/	/
C/C(=N\Nc1ccc([N+](=O)[O-])cc1)c1ccc(C#N)cc1	4	0	0	5	-10	/	/	/	/
CC(=O)Nc1ccc(S(=O)(=O)NCCSCc2c(Cl)cccc2Cl)cc1	-5	-2	1	-1	-1	/	/	/	/
C/C(=N\OCC(=O)Nc1ccc(OC(F)(F)F)cc1)c1ccc2c(c1)OCCO2	0	7	0	20*	2	8	2	/	/
COc1ccc(Cl)cc1NC(=S)NCCc1c[nH]c2ccccc12	4	10*	0	22*	4	4	1	36*	21*
CC(=O)c1cccc(NC(=O)C2Cc3c(-c4cccc(F)c4)ccnc3O2)c1 (stereo not drawn)	0	4	0	11	2	/	/	/	/
O=S(=O)(c1ccccc1)N1CCC(n2cnc3ccccc32)CC1	5	9.7*	0	15	-2	/	/	-3	-1
O/N=C/c1cc(Br)ccc1OCc1ccccc1F	2	9.1*	0	21*	-3	5	1	30*	17*
CC(=O)N1CCc2nc3ccccc3cc21	-21	-39	9	-118	-32	/	/	/	/
Nc1cccc(Nc2nc(OC(C(F)(F)F)C(F)(F)F)nc(OC(C(F)(F)F)C(F)(F)F)n2)c1	2	27*	0	58*	0	0	0	60*	30*
O=C(COC(=O)CCCOc1ccc(Cl)cc1Cl)Nc1cccc(Cl)c1	-4	13*	0	23*	-2	9	4	38*	20*
COc1cc(/C=N/NC(=O)COc2cccc(F)c2)ccc1OS(=O)(=O)c1ccc(C)cc1	3	13*	0	25*	5	8	3	24*	16*
C[C@H]1CN([C@@H](C)CO)C(=O)c2cccc(NS(=O)(=O)c3ccc(F)cc3)c2O[C@H]1CN(C)Cc1ccc(Cl)c(Cl)c1	-32	9.2*	0	20*	8	5	1	28*	15*
CCn1c(SCC(=O)Nc2nc(-c3ccc(C)cc3)cs2)nnc1-c1ccccc1	3	1	0	0	1	/	/	/	/
Cc1ccc(C(=O)Oc2cccc(NC(=O)c3ccccc3)c2)cc1C	-4	13*	0	25*	-2	9	2	24*	14*
CCc1ccc(-c2cn(C3CCCCC3)c(=S)[nH]2)cc1	6	9.6*	0	29*	-4	17	6	0	5
